High-throughput results from PubChem.
EP2 antag: inhibitors of human EP2 prostaglandin E2 receptor; P43116; C6 glioma cells expressing human EP2, cAMP TR-FRET; cells stimulated with saturating PGE2; inhibition, % at 25 µM; 0.52% of 260,000 active; AID 1422;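 active = percent inhibition above 40 after rounding to a whole number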;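 note: rat C6 glioma host cells with rolipram phosphodiesterase inhibitor present; the protocol text gives 20 µM as final concentration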
Target sequence (P43116 whole entry, looked up): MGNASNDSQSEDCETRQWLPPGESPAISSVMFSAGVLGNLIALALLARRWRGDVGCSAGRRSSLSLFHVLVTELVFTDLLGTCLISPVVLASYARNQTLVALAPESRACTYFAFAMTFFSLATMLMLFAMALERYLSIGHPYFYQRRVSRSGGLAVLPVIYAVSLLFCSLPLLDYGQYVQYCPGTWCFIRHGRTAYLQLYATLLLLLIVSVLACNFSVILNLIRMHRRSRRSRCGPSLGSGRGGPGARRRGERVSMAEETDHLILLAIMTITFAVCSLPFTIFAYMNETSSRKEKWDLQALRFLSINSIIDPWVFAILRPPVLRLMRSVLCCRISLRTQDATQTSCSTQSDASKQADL
EP2 modulator: EP2 receptor (human) modulation. 0.83% of 260,000 active. induction, % at 25 µM. EP2-expressing cells, cAMP HTRF FRET, PGE2 co-stimulation. P43116;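 active = compounds whose cAMP rise, as percent of the full-agonist control response, exceeds 60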;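 note: rat C6 glioma line stably carrying human EP2 under a CMV promoter; the protocol text gives 20 µM as final concentration; 100% = response of wells given 1 µM PGE2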
CHT PAM: allosteric activators of human choline transporter CHT. CHT-expressing cells, membrane potential dye, choline EC20; stronger effect = higher value; LV-AA mutant CHT in HEK293 cells. B-score at 10 µM. 0.49% of 310,000 active;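 active = initial fluorescence not abnormally high and integrated response B-score, plate-corrected, over 3 SD above library mean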
CHT block: inhibits the human high affinity choline transporter. 0.86% of 310,000 active. CHT-expressing cells, membrane potential dye, choline response; stronger effect = lower value. B-score at 10 µM. Q9GZV3;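 active = B-score over 3 SD under the library average, and starting fluorescence ratio not unusually high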;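 note: choline stimulus applied at its EC90 after an EC20 pre-addition; B-score computed on integrated fluorescence ratio after choline addition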
* hit, by the source's call; i = inactive; nt = not tested or not shown; ! = not confirmed by another sample. This is a sample that favours compounds with a hit; in the whole collection about 2.1% have one here.

SMILES	EP2 antag	EP2 modulator	CHT PAM	CHT block
O=C(CCN1CCCCC1)N1CCc2c([nH]c3ccccc23)[C@H]1c1cccnc1	43*	5	nt	nt
COc1cc(NS(=O)(=O)c2ccc(Nc3nc(-c4cccc([N+](=O)[O-])c4)cs3)cc2)nc(OC)n1	45*	-67	i	i
CCn1cc(C(=O)OCC(=O)N(C)Cc2ccccc2)c(=O)c2ccc(C)nc21	7	17	i	i
CC(C)c1ccc(-c2csc3ncnc(N4CCN(C)CC4)c23)cc1	nt	nt	i	-11*
CCOc1ncccc1C(=O)N1CCN(c2cccc(C)c2C)CC1	7	-12	nt	nt
Clc1ccc(/C=N/NC(=Nc2ccccc2)c2ccccn2)c(Cl)c1	nt	61*	i	i
CCOC(=O)c1c(NC(=S)NC(=O)c2cccnc2)sc2c1CCC(C)C2 (configuration not stated)	7	15	nt	nt
C=CCn1c(C)c(CN2CCc3c(nc(C)[nH]c3=O)C2)c2ccccc21	2	-54	nt	nt
O=C(c1ccc2c(c1)OCO2)N1CCCC(c2[nH]ncc2-c2ccncc2)C1 (configuration not stated)	nt	1	nt	nt
COc1cccc(CN2CCN(Cc3cccc(Oc4ccccc4)c3)CC2)c1OC	nt	nt	i	i
CC(C)n1c(=NC(=O)c2ccco2)c(C#N)cc2c(=O)n3ccccc3cc21	nt	10	7.2*	i
CC1C/C=C/C=C/C=C/C=C/C(O[C@@H]2O[C@H](C)[C@@H](O)[C@H](N)[C@@H]2O)CC2OC(O)(CC(O)CC3OC3/C=C/C(=O)O1)CC(O)C2C(=O)O (some centres not stated)	nt	29	nt	nt
Cc1cc(C)n(CCNC(=O)Cn2c(-c3cccs3)cc3cccnc32)n1	8	-15	nt	nt
CC[n+]1c(C)sc2sc3ccccc3c21	7	-14	13*	i
CSC(=[SH+])[N-]N=C(c1ccccn1)c1ccccn1.[Cu][Br]	108*	-64	nt	nt
CCOC(=O)c1cc2c(=O)n3ccccc3nc2n(CCCOC)c1=NC(C)=O	nt	12	13*	i
CN(C)CCSc1nc(N)c2c3c(sc2n1)CN(C)CC3	7	0	i	-8*
COc1ccc(OC)c(CC(=O)Nc2nc3c(s2)CCc2c-3cnn2C)c1	7	-68	nt	nt
O=S(=O)(c1ccc(Br)cc1)N1CCN(S(=O)(=O)c2ccc(Br)cc2)CC1	42*	-1	nt	nt
O=C1c2ccccc2-c2cc([N+](=O)[O-])c([N+](=O)[O-])cc21	64*	-35	nt	nt
CCc1cccc(CC)c1NC(=O)CSc1nnc(-c2cccnc2)n1C	12	14	nt	nt
COc1cc(/C=C2\C(=N)N3N=C(S(=O)(=O)CC(C)C)SC3=NC2=O)ccc1OC(=O)c1ccco1	nt	nt	i	-5.4*
CCCN(Cc1cc2cccc(C)c2[nH]c1=O)C(=O)c1cc(OC)cc(OC)c1	3	13	nt	nt
Cn1c(=O)c2ccccc2n(CC(=O)NCCC2=CCCCC2)c1=O	nt	nt	i	i
COc1ccc(-c2cc(-c3ccc(O)cc3)nc(N)c2C#N)cc1OC	40*!	-11	i	i
SMILES	EP2 antag	EP2 modulator	CHT PAM	CHT block
N=C(N)SCCc1ccccn1	44*!	7	nt	nt
Cc1ccc(C2=Nn3c([n+](C)c4ccccc43)SC2)cc1	7	-67	nt	nt
Cc1cc(N2CCOCC2)ccc1/C=C\[N+](=O)[O-]	57*	-39	i	i
Cc1ccc(C(=O)N(C)c2nnc(-c3ccncc3)s2)cc1	4	-13	i	i
O=C(O)c1ccc2nc(-c3ccccc3)c(-c3ccccc3)nc2c1	12	8	i	i
CN1CCN(CN2C(=O)[C@H]3[C@H]4C=C[C@@H]([C@@H]3C2=O)[C@H]2[C@@H]3C(=O)N(CN5CCN(C)CC5)C(=O)[C@@H]3[C@@H]42)CC1	53*	8	nt	nt
CC(C)COC(=O)n1ccc(C(=O)N2CCCCC2)n1	8	21	i	i
CCC(=O)c1cn(CC(=O)NC2CCCC2)c2ccccc12	13	-6	nt	nt
CCOC(=O)c1c(CS(=O)(=O)c2ccccc2)n(C)c2cc(Br)c(O)c(CN(C)C)c12	4	-19	i	i
CCOc1cc(C2/C(=C(/O)c3ccccc3)C(=O)C(=O)N2CC#N)ccc1O (configuration not stated)	11	7	nt	nt
CCn1c(=O)n(CC(=O)NC23CC4CC(CC(C4)C2)C3)c2cccnc21	12	-52	nt	nt
COc1cc(CN2CCc3c(nc(N4CCC(C)CC4)[nH]c3=O)C2)cc(OC)c1	10	-29	nt	nt
N#Cc1cc2[nH]c3ccccc3c2[n+](-c2ccc([N+](=O)[O-])cc2)c1N	8	16	8.8*	i
CCc1nnc(NC(=O)CSc2nc3cc(C)c(C)cc3cc2CC)s1	20	69*	nt	nt
CCOC(=O)CNC(=O)CSc1ncnc2c1nnn2-c1ccc(F)cc1	15	26	i	i
COc1cc2c(c3oc(-c4ccccc4)cc(=O)c13)C=CC(C)(C)O2	50*	-12	i	i
OC1(c2ccc(F)cc2)CCN(Cc2ccc(OCCN3CCOCC3)cc2)CC1	nt	-32	nt	nt
Cc1cc2cc3c(cc2nc1SCC(=O)Nc1ccccc1F)CCC3	13	12	nt	nt
c1ccc([I+]c2cccs2)cc1	15	-12	nt	nt
O=C(NCC(c1ccco1)N1CCc2ccccc2C1)c1ccc([N+](=O)[O-])cc1 (configuration not stated)	nt	nt	i	i
O=C1C(NS(=O)(=O)c2cccs2)=C(N2CCN(Cc3ccccc3)CC2)C(=O)c2ccccc21	5	-43	i	-5.5*
CCS(=O)(=O)N1CCC(n2cnc3cccnc32)CC1	4	-20	nt	nt
O=c1[nH]c(N2CCOCC2)nc2c1CN(Cc1nnnn1Cc1ccccc1)CC2	10	5	nt	nt
Cc1nc(N2CCN(C(=O)COc3ccccc3)CC2)c2c(C)c(C)sc2n1	8	0	i	-7.5*
CCCCc1cc(=O)oc2cc(C)cc(O)c12	10	5	i	i
SMILES	EP2 antag	EP2 modulator	CHT PAM	CHT block
Clc1ccc2[nH]c3c(N4CCC5(CC4)OCCO5)ncnc3c2c1	46*	-60	i	i
CCCCNC(=O)c1ccc(N2CCOCC2)c(NS(=O)(=O)c2ccc(OC)cc2)c1	-2	11	i	i
COc1ccc(C)cc1S(=O)(=O)N(C)CC(=O)NCc1ccc2c(c1)OCO2	12	-11	nt	nt
CCc1ccc(/C=C2/SC(=S)N(CCCC(=O)Nc3ccccc3C(=O)O)C2=O)cc1	nt	nt	i	-7.5*
O=c1c2cc(Cl)ccc2nc(-c2ccc(Cl)c(Cl)c2)n1O	11	-10	i	-7*
NCCCn1c(C(=O)c2cc(Cl)c(N)c(Cl)c2)c2ccc([N+](=O)[O-])cc2[n+]1[O-]	nt	nt	i	-5.5*
CCOC(=O)C1=C(C)N(C)C(c2ccccc2)(C(F)(F)F)NC1=O (configuration not stated)	43*	-18	nt	nt
CCOc1ccc2cc(C#N)c(SCC(=O)Nc3nnc(CC)s3)nc2c1	22	73*	nt	nt
Cc1ccc(S(=O)(=O)/N=C2/NC(=O)/C(=C/c3cc([N+](=O)[O-])ccc3O)S2)cc1	nt	nt	i	i
CCS(=O)(=O)C1=NN2C(=N)/C(=C\c3ccc(OS(=O)(=O)c4ccccc4)c(OC)c3)C(=O)N=C2S1	nt	nt	i	-5.4*
Cn1c(=O)c2[nH]c([C@@H]3CC(=O)C[C@H](c4nc5c([nH]4)c(=O)n(C)c(=O)n5C)N3)nc2n(C)c1=O	46*	18	nt	nt
